Results reported in PubChem BioAssay (NCATS).
Results filed as inconclusive are left out. Calls of active or inactive are those of the source. The call rests on the fitted dose curve; in most records, active means well fitted cell-killing curve with a large enough effect; inconclusive means small, poorly fitted or top-dose-only effect, or effect the other way; inactive means flat fitted curve, though single readings scatter.

Legend:
Experiment in all cases: Primary qHTS to identify gynecologic anti-cancer compounds using libraries of approved drugs and bioactive compounds (AID 1345084); further: nearly all actives have a fitted effect of over 55% in size
C33A = settings: Gynecologic cancer cell panel viability, ATPlite luminescence, 48 h; series mostly up to 57.5 µM
Procedure, shortened: (§1)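 Cells, 1,000 per well, plated 16 h, then exposed 48 h at 37 C to compounds. Viability by ATPlite luminescence after 15 min at room temperature.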

CASKI = settings: Gynecologic cancer cell panel viability, ATPlite luminescence, 48 h; series mostly up to 57.5 µM
Procedure, shortened: as §1

JEG-3 = settings: Gynecologic cancer cell panel viability, ATPlite luminescence, 48 h; series mostly up to 57.5 µM
Procedure, shortened: as §1

PA-1 = settings: Gynecologic cancer cell panel viability, ATPlite luminescence, 48 h; series mostly up to 57.5 µM
Procedure, shortened: as §1

HeLa = settings: Gynecologic cancer cell panel viability, ATPlite luminescence, 48 h; series mostly up to 57.5 µM
Procedure, shortened: as §1

OV90 = settings: Gynecologic cancer cell panel viability, ATPlite luminescence, 48 h; series mostly up to 57.5 µM
Procedure, shortened: as §1

Es-2 = settings: Gynecologic cancer cell panel viability, ATPlite luminescence, 48 h; series mostly up to 57.5 µM
Procedure, shortened: as §1

Hek293T = settings: Gynecologic cancer cell panel viability, ATPlite luminescence, 48 h, control line for the selectivity index; series mostly up to 57.5 µM
Procedure, shortened: as §1

CAOV3 = settings: Gynecologic cancer cell panel viability, ATPlite luminescence, 48 h; series mostly up to 57.5 µM
Procedure, shortened: as §1
On the % scale 0 is the no-effect control and ±100 the full control effect; potency means the concentration at half of the fitted maximal effect.

CCC1C(=O)N(C)c2cnc(Nc3ccc(C(=O)NC4CCN(C)CC4)cc3OC)nc2N1C1CCCC1 (stereo not drawn)
active: Potency (C33A) 20 µM | Potency (CASKI) 3.98 µM | Potency (JEG-3) 28.2 µM | Potency (PA-1) 1.78 µM

CCn1c2ccccc2c2cc(Nc3ccnc(NCCCN4CCOCC4)n3)ccc21
inactive: Potency (C33A) | Potency (CASKI) | Potency (HeLa)

O=S(=O)(NCc1cccc2ccccc12)c1cc(Cl)c(Oc2cccc(N3CCNCC3)c2)s1
inactive: Potency (C33A) | Potency (CASKI) | Potency (HeLa) | Potency (JEG-3) | Potency (OV90)

CN(C)CCC(CSc1ccccc1)Nc1ccc(S(=O)(=O)NC(=O)c2ccc(N3CCN(Cc4ccccc4-c4ccc(Cl)cc4)CC3)cc2)cc1[N+](=O)[O-] (stereo not drawn)
inactive: Potency (C33A) | Potency (Es-2) | Potency (HeLa) | Potency (Hek293T) | Potency (JEG-3) | Potency (PA-1)

O=C(NCCCCCCCCNC(=O)C(Cl)Cl)C(Cl)Cl
inactive: Potency (C33A) | Potency (Es-2) | Potency (HeLa) | Potency (Hek293T) | Potency (JEG-3) | Potency (PA-1)

COC(=O)CC1OC(C)C2=C(O)c3c(O)cccc3C(=O)C23OC13 (stereo not drawn)
active: Potency (C33A) 12.6 µM | Potency (Es-2) 10 µM | Potency (Hek293T) 10 µM | Potency (OV90) 10 µM | Potency (PA-1) 3.98 µM

Cc1cc(Nc2nc(-c3ccccc3)nc3ccccc23)n[nH]1
inactive: Potency (C33A) | Potency (Es-2) | Potency (OV90)
active: Potency (PA-1) 10 µM

COc1cc(N2CCC(O)CC2)ccc1Nc1nc(Nc2ccccc2S(=O)(=O)C(C)C)c2[nH]cnc2n1
inactive: Potency (C33A) | Potency (Es-2) | Potency (Hek293T) | Potency (JEG-3) | Potency (OV90) | Potency (PA-1)

O=S(=O)(c1ccc(Cl)cc1)N1CCN(c2ccnc3cc(Cl)ccc23)CC1
inactive: Potency (CAOV3) | Potency (CASKI) | Potency (Es-2) | Potency (HeLa) | Potency (Hek293T) | Potency (JEG-3) | Potency (OV90) | Potency (PA-1)

Cc1ccc(O)cc1Nc1ccnc(Nc2cccc(C(N)=O)c2)n1
inactive: Potency (C33A) | Potency (JEG-3)

CCNC(=O)C#Cc1ccc2c(C(=Nc3ccc(CN(C)C)cc3)c3ccccc3)c(O)[nH]c2c1
inactive: Potency (C33A) | Potency (Hek293T) | Potency (JEG-3)
active: Potency (OV90) 0.447 µM

Cc1nc(NC(=O)N2CCC[C@H]2C(N)=O)sc1-c1ccnc(C(C)(C)C(F)(F)F)c1
inactive: Potency (C33A) | Potency (Es-2) | Potency (HeLa) | Potency (Hek293T) | Potency (JEG-3) | Potency (PA-1)

CCC(C)C(=O)OC12C(OC(C)=O)C(C)C3(O)C(C=C(CO)CC4(O)C(=O)C(C)=CC43)C1C2(C)C (stereo not drawn)
inactive: Potency (CAOV3) | Potency (CASKI) | Potency (HeLa) | Potency (Hek293T) | Potency (JEG-3)
active: Potency (Es-2) 0.316 µM

CC(C)C[C@@H](N)C(=O)N[C@H]1C(=O)N[C@@H](CC(N)=O)C(=O)N[C@H]2C(=O)N[C@H]3C(=O)N[C@H](C(=O)N[C@H](C(=O)O)c4cc(O)cc(O)c4-c4cc3ccc4O)[C@H](O)c3ccc(c(Cl)c3)Oc3cc2cc(c3O[C@@H]2O[C@H](CO)[C@@H](O)[C@H](O)[C@H]2O[C@H]2C[C@](C)(N)[C@H](O)[C@H](C)O2)Oc2ccc(cc2Cl)[C@H]1O
inactive: Potency (CAOV3)

Cc1c(NC(=O)c2cc3c(s2)CCCC3)cccc1-c1cn(C)c(=O)c(Nc2ccc(C3C(=O)N(C)CCN3C)cc2)n1 (stereo not drawn)
inactive: Potency (C33A) | Potency (Es-2) | Potency (Hek293T)

COc1cccc(OCCCN)c1-c1cc(Nc2cnc(C#N)cn2)n[nH]1
inactive: Potency (CASKI)
active: Potency (CAOV3) 14.1 µM

O=C(NCCCc1ccccc1)c1cccc(-c2cc(O)c3ncccc3c2)c1
inactive: Potency (CAOV3) | Potency (CASKI)

O=c1cc(N2CCOCC2)nc2c3ccccc3ccn12
inactive: Potency (C33A) | Potency (Es-2) | Potency (HeLa) | Potency (Hek293T) | Potency (JEG-3) | Potency (OV90) | Potency (PA-1)

Nc1nc(NC2CC2)cc(-c2cccc(Cl)c2Cl)n1
active: Potency (HeLa) 20 µM | Potency (PA-1) 28.2 µM
inactive: Potency (C33A) | Potency (OV90)

Cc1cc2c(c(=O)o1)C=C1CC[C@H]([C@H](C)Cn3cnc(=N)c4[nH]cnc43)C[C@@H]1O2
inactive: Potency (CAOV3) | Potency (CASKI) | Potency (Es-2) | Potency (HeLa) | Potency (Hek293T) | Potency (JEG-3) | Potency (OV90) | Potency (PA-1)

CC1(C(=O)Nc2ccc(F)nc2)CCCN1c1nc(Nc2cc(C3CC3)[nH]n2)c2cccn2n1 (stereo not drawn)
inactive: Potency (C33A) | Potency (Es-2)
active: Potency (Hek293T) 5.01 µM | Potency (OV90) 3.55 µM

CC(C)n1cnc2c(-c3cnc(N)nc3)nc(N3CCOCC3)nc21
active: Potency (Hek293T) 1.12 µM
inactive: Potency (C33A) | Potency (JEG-3)

Fc1ccc(-c2nc(C3CCNCC3)sc2-c2ccnc(NC3CC3)n2)cc1
inactive: Potency (C33A) | Potency (Hek293T) | Potency (OV90)

CC(CCC1(O)OC2CC3C4CC=C5CC(O[C@@H]6O[C@H](CO)[C@@H](O[C@@H]7O[C@@H](C)[C@H](O)[C@@H](O)[C@H]7O)[C@H](O)[C@H]6O[C@@H]6O[C@@H](C)[C@H](O)[C@@H](O)[C@H]6O)CCC5(C)C4CCC3(C)C2C1C)CO[C@@H]1O[C@H](CO)[C@@H](O)[C@H](O)[C@H]1O (stereo partly drawn)
inactive: activity change, negative = cytotoxicity (CAOV3) -11% [at 11.6 µM] | activity change, negative = cytotoxicity (CASKI) 1.54% [at 11.6 µM] | activity change, negative = cytotoxicity (Es-2) 4.17% [at 11.6 µM] | activity change, negative = cytotoxicity (HeLa) -7.05% [at 11.6 µM] | activity change, negative = cytotoxicity (Hek293T) 4.44% [at 11.6 µM] | activity change, negative = cytotoxicity (JEG-3) 10.4% [at 11.6 µM] | activity change, negative = cytotoxicity (OV90) -6.71% [at 11.6 µM]

O=C(CN1C2=NCCN2c2ccccc21)c1ccc(-c2ccccc2)cc1
inactive: Potency (C33A) | Potency (Es-2) | Potency (HeLa) | Potency (Hek293T) | Potency (JEG-3) | Potency (PA-1)

CC(C)(O)C1Cc2c(ccc(C(=O)CCc3ccccc3)c2O)O1 (stereo not drawn)
inactive: Potency (JEG-3)
active: Potency (C33A) 11.2 µM | Potency (HeLa) 10 µM | Potency (Hek293T) 11.2 µM | Potency (OV90) 11.2 µM | Potency (PA-1) 12.6 µM

N#Cc1ccc(O[C@@H]2c3ccccc3C[C@H]2N2CCC[C@@H](N)C2)c(Cl)c1
inactive: Potency (C33A) | Potency (HeLa) | Potency (Hek293T) | Potency (JEG-3) | Potency (OV90) | Potency (PA-1)

C=C1C(=O)O[C@@H]2C[C@H](C)[C@@H]3CC(=O)C(C)=C3C[C@H]12
active: Potency (C33A) 28.2 µM
inactive: Potency (HeLa)

CCCC(CCC)C(=O)Nc1ccn([C@@H]2O[C@H](CO)[C@@H](O)C2(F)F)c(=O)n1
inactive: Potency (C33A) | Potency (HeLa) | Potency (Hek293T) | Potency (JEG-3)
